Tgondii IFNg = inhibitors of Toxoplasma gondii growth with IFN-gamma. Toxoplasma gondii growth in IFN-gamma-treated host cells; hits give low values. activity change, negative = inhibition, % (concentration not given with the values). 3.8% of 69,000 active. AID 1259416; in the data active = activity change below about -70%, passing the limit was not always enough;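 also: host cells are HeLa cells infected with Toxoplasma gondii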
Active calls of the source: *; i = inactive; ! = not confirmed by another sample. Many of the other results were omitted from the sample, so hits are more common in it than they were.

SMILES	Tgondii IFNg
CC(=O)Nc1ccc(-c2c(-c3ccccc3)ncn2Cc2cccnc2)cc1	2
CCCn1nnnc1SCC(=O)NCc1ccc(OC)cc1	4
O=c1oc2ccccc2c2c1C(c1ccc3c(c1)OCO3)Nc1ccc3ccccc3c1-2 (centres undefined)	57
C=CCOc1ccccc1NC(=O)c1cc(=O)c2cc(C)c(C)cc2o1	47
Cc1cc(C)cc(S(=O)(=O)N2CCc3nc(-c4ccccc4)sc3C2)c1	-17
O=C(NCCc1csc(-c2ccc(F)cc2)n1)c1cccc(Br)c1	-87*
O=C(c1cc2cccnc2n(Cc2ccc(F)cc2)c1=O)N1CCN(Cc2ccccc2)CC1	-30
Cn1cc(C(CNC(=O)Nc2ccccc2)c2cccnc2)c2ccccc21 (centres undefined)	i
COc1ccc2c3c(n(C)c2c1)[C@@H](CO)N(Cc1nccs1)CC31CCN(C(=O)CN(C)C)CC1	5
Cn1c(=O)c2c(ncn2Cc2ccccc2Cl)n(C)c1=O	-1
CS(=O)(=O)NC1CCN(C2CCC3(CCNCC3)CC2)CC1	46
CCc1nccn1CCCNC1CCSC1 (centres undefined)	-3
Cc1n[nH]c(C)c1CCCNC(=O)c1cc(=O)[nH]c2ccccc12	-2
CCN1C(=O)CCc2cc(NC(=O)c3ccsc3)ccc21	84
O=C(NCc1coc(-c2ccccc2)n1)c1cccc2ccnn12	-80*
O=c1[nH]c2ccccc2cc1CN1CCc2c([nH]c3ccccc23)C1	-27
CN1CC2(CCC1=O)CCN(C(=O)c1ccncn1)CC2	116
COc1ccc(CCC(=O)N2CCC3(CC2)Nc2cc(OC)ccc2-n2cccc23)cc1	-82*
CCOc1cc(CN2C[C@@H]3CCCN3C[C@@H]2Cc2ccccc2)ccc1OCCO	10
CCn1c(C2CCN(C(=O)Cc3sc(C)nc3C)CC2)nn(C)c1=O	-47
Cc1cccc2cc(CN(Cc3ccccc3)C(=O)Nc3ccc(F)cc3)c(=O)[nH]c12	-104*
O=C(CC1CCNCC1)Nc1ccc2nccnc2c1	1
Cc1ccc(-c2nc(CCNC(=O)C(=O)Nc3cccc(C)c3C)cs2)cc1	19
Cc1ccccc1-c1nc(Cn2ccn3nc(-c4ccc5c(c4)OCO5)cc3c2=O)c(C)o1	58
CCSc1nsc(NC(=O)CN2CCC(Oc3cccc(F)c3)CC2)n1	12
SMILES	Tgondii IFNg
COc1cccc(CC2CN(C(=O)COc3ccccc3O)CCO2)c1 (centres undefined)	0
CCc1csc(CNC2CCN(CC(C)C)CC2)n1	0
Cn1c(-c2ccccc2)cnc1NC(=O)c1cccn(CC(=O)N2CCCC2)c1=O	19
Cn1c(Br)nc2ccccc21	11
c1coc(CN2CCCn3nnc(COCCN4CCCC4)c3C2)c1	-2
CN(C)CCOCc1nnc2n1CCN(S(C)(=O)=O)C2	5
Cc1ccc(CN(Cc2ccncc2)Cc2cnc(N3CCCCC3)nc2)cc1	39
NC(=O)c1ccccc1O	11
COCC#Cc1ccc2c(c1)O[C@H](CN(C)C(=O)C1CCOCC1)[C@H](C)CN([C@H](C)CO)S2(=O)=O	65
Cc1oc2ccccc2c1CNC(=O)Nc1ccc(Br)cc1	-47
CSc1nccc(-c2ccc(O)cc2)n1	-78*
CCN(Cc1cnc(C)nc1)c1cccc(OCCN2CCOCC2)c1	56
O=C1CSC(c2ccccc2)N1Nc1nc(N2CCOCC2)nc(N2CCOCC2)n1 (centres undefined)	-14
CCCCCCCCCCCCCCCCn1cc[n+](Cc2ccccc2)c1C	-79*
Cc1ccc(NC(=O)N2CCC(c3nc(C(=O)N4CCCC4)c(C)o3)CC2)c(C)c1	-77*
CC(C)(C)c1ccc(C(=O)N2CCCn3c2nc2ccccc2c3=O)cc1	-40
O=C(NCc1ccc2c(c1)OCO2)c1cccc(-n2cnnn2)c1	-14
Cc1nccn1CCCn1cncc1-c1ccc2c(c1)CC(C)(C)O2	-29
C[C@@H]1CN([C@@H](C)CO)C(=O)c2cc(NS(=O)(=O)c3cn(C)cn3)ccc2O[C@@H](C)CCCCO[C@@H]1CN(C)C(=O)Nc1ccc(C(F)(F)F)cc1	45
COC(=O)c1ccccc1C(=O)N1CC[C@@H](c2ccc(F)cc2)[C@H](O)C1	-6
Cc1ccc(CNC(=O)c2nnn(Cc3nc(-c4ccc(C)cc4)oc3C)c2C)cc1	-94*
O=c1cc(N2CCNCC2)oc2c(-c3ccccc3)cccc12	-85*!
CC(C)(C)C1CCc2[nH]nc(C(=O)Nc3ccccc3OCc3ccccn3)c2C1 (centres undefined)	-79*
CN(c1cncc(C(=O)N2CCN(c3cccc(Cl)c3)CC2)c1)S(=O)(=O)c1ccccc1	-15
Cc1sc2ncnc(NCc3ccco3)c2c1C	-3
SMILES	Tgondii IFNg
CCOc1cc(CCC(=O)N2CCc3[nH]c4c(Cl)cccc4c3C2)on1	40
Cc1ccc(S(=O)(=O)N2CCC3(CC3C(=O)Nc3cccc(F)c3)C2)cc1F (centres undefined)	-65
CC(C)c1ccc(NC2CCCN(c3ncccn3)C2)cc1 (centres undefined)	11
CC(=O)N1N=C(c2c(-c3ccccc3)c3cc(Cl)ccc3[nH]c2=O)CC1c1ccccc1Cl (centres undefined)	-65
Cc1ccc(NC(=O)c2ccc3ccc(N4CCN(C)CC4)n3c2)cc1C	-73*
Cc1cccc(CN2C[C@H]3[C@H](C(=O)N(C)C)CCS(=O)(=O)[C@H]3C2)c1	-47
Cc1ccc(Nc2nc(C(=O)NCc3ccc(N(C)C)cc3)nc3ccccc23)cc1	2
CO[C@@H]1CN(C)C(=O)c2cc(NC(=O)c3ccc(Oc4ccccc4)cc3)ccc2OC[C@H](C)NC[C@H]1C	-122*
Cn1ccnc1C(NC(=O)CCc1nc(-c2ccccn2)no1)c1ccc(F)cc1 (centres undefined)	-37
NC(=O)c1cc2c(s1)-c1cc(Cl)ccc1SC2	-79*
CC(Cc1cccs1)Nc1nc(-c2cccnc2)nc2c1cnn2C (centres undefined)	-44
CCS(=O)(=O)N1CCCn2nnc(Cn3cccc3)c2C1	-39
CCn1ccc2cc(CCC(=O)NC(C)c3ccccn3)ccc21 (centres undefined)	-70
O=C(Nc1ccc(CCO)cc1)C1CC2(CCNCC2)c2ccccc21 (centres undefined)	3
c1cnc(N2CCC3(CCN(Cc4nccs4)CC3)C2)nc1	-2
Cc1ccc(C2c3[nH]c4ccccc4c3CCN2C(=O)C2CC2)cc1 (centres undefined)	146
Cc1cc(C)cc(NC(=O)N2CCC3(CC2)Nc2cc(F)ccc2-n2cccc23)c1	162
Cn1ccc(C(=O)N2CCC3(CC2)CC(Nc2ncccn2)CO3)n1 (centres undefined)	-4
COC(=O)c1ccc(S(=O)(=O)NCc2csc3ccc(Cl)cc23)n1C	-57
O=C(Nc1nc(-c2ccccn2)cs1)c1ccccc1CN1CCCCC1	-14
C[C@@H]1CCCCO[C@H](CN(C)Cc2ccc(Cl)c(Cl)c2)[C@@H](C)CN([C@H](C)CO)C(=O)c2cc(NS(=O)(=O)c3cccs3)ccc2O1	106
CC1=C(C(=O)NC2CCC(C)CC2)C2(CCN(S(=O)(=O)c3cccs3)CC2)OC1=O (centres undefined)	42
O=S1(=O)Cc2cnc(NCC3CC3)nc2[C@H]2CN(Cc3ccccc3)C[C@@H]21	-3
Cc1cc(NC(=O)CCCC(=O)O)no1	-33
C[C@]12CC[C@@H]3c4ccc(O)cc4C[C@@H](CCCCCCCCCS(=O)CCCC(F)(F)C(F)(F)F)[C@H]3[C@@H]1CC[C@@H]2O (some centres undefined)	-78*
COc1cc(NC(=O)NC2Cc3ccccc3C2)cc(OC)c1	-6
COc1cccc2c(=O)c3ccccc3oc12	39
Clc1ccc(Nc2nc3nonc3nc2Nc2ccc(Cl)cc2)cc1	-103*
O=C(NCCc1ccccc1)c1ccccc1Cl	248

High-throughput results: PubChem, Broad Institute
